From PubChem BioAssay
SKKanGAS inh – SKKanGAS growth inhibition; inhibition, % at 7.5 µM; 300,000 compounds, 1.3% hits; S. pyogenes SKKanGAS, kanamycin growth, BacTiter-Glo, 6 h;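 active = mean replicate score, as percent of positive control median, at least 50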;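 also: strain carries kanamycin resistance gene driven by streptokinase promoter and grows in 40 µg/ml kanamycin; loss of luminescence reflects streptokinase promoter inhibition or plain growth inhibition; 0% = median of DMSO wells and 100% = positive control at its reference dose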
tim23-1 inh – growth inhibitors of tim23-1 mutant yeast; S. cerevisiae tim23-1 growth, BacTiter-Glo luminescence, 24 h; inhibition, % at 20 µM; 330,000 compounds, 1.3% hits; AID 463212;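 active = growth inhibition of the mutant yeast at or above 50%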;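 also: temperature-sensitive mutant grown at 25 °C; plate controls were DMSO-treated mutant yeast for no effect and medium wells lacking yeast for full effect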
TIM10 inh – TIM10 yeast growth inhibition; S. cerevisiae TIM10 strain growth, BacTiter-Glo luminescence, 24 h; inhibition, % at 10 µM; 330,000 compounds, 1.4% hits; AID 463195;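 active = inhibition of 40% or more at the single tested concentration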;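 also: wild-type TIM10 isogenic control strain grown at permissive 25 °C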
tim10-1 inh – inhibits growth of tim10-1 mutant yeast | S. cerevisiae tim10-1 ts strain growth, BacTiter-Glo, 24 h | inhibition, % at 20 µM | 330,000 compounds, 2.2% hits | AID 463190;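 active = inhibition of at least 40%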;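 also: mutant grown at 25 °C; 0% = DMSO wells with yeast and 100% = wells holding no yeast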
NLRP3 yeast inh – NALP3 inhibition in yeast | Yeast reconstituted NLRP3/ASC/caspase-1, beta-gal luminescence, 24 h | inhibition, % at 10 µM | 330,000 compounds, 0.39% hits;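 active = inhibition of 50% or more; inactive = inhibition below 50%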;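 also: plate controls were induced DMSO wells for no effect and uninduced yeast grown without galactose for full effect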
NALP1 yeast inh – NALP1 inhibition; S. cerevisiae NALP1/ASC/caspase-1 growth, X-gal OD620, 72 h; inhibition, % at 10 µM; 280,000 compounds, 0.61% hits; in the data active = inhibition mostly above about 24%, no sharp cut-off; inactive = mostly below about 32%
Active calls of the source: *; nt = not tested or not shown. An excerpt weighted towards active compounds, which were near 4.9% of everything screened.

SMILES	SKKanGAS inh	tim23-1 inh	TIM10 inh	tim10-1 inh	NLRP3 yeast inh	NALP1 yeast inh
C=C1c2ccccc2O[C@H](C(=O)OCC)[C@H]1OC	nt	26	-1	4	nt	nt
O=C(Nc1ccc(Cl)cc1Cl)c1ccc(Br)o1	-1	-10	-15	-10	28	2
CCOC(=O)N1CCC(NC(=O)c2ccccc2C(=O)O)CC1	14	7	13	12	-2	nt
CC(C)[C@H](NC(=O)c1cccc(CN(Cc2ccccc2)C(=O)c2ccccc2)c1)C(=O)O	7	-1	13	-8	-4	nt
c1ccc(-c2cc(-c3ccncc3)nc3ccc4ccccc4c23)cc1	100*	23	13	19	11	14
C#C[C@]1(O)CC[C@H]2[C@@H]3CCc4cc(OC5CCCC5)ccc4[C@H]3CC[C@@]21C	103*	27	12	17	17	9
O=c1cc(N=Nc2ccc(Cl)cc2)[nH]c(=O)[nH]1	97*	nt	nt	nt	nt	48
C=CCn1c(O)c(N=NC(=S)Nc2cccc(C)c2)c2ccccc21	94*	26	39	36	22	-6
CCOC(=O)C1CCN(C(=S)Nc2ccccc2)CC1	-6	1	1	6	12	-16
O=C(CCc1ccccc1)Nc1nnc(-c2ccc3c(c2)CCCC3)o1	85*	19	10	16	2	-1
CC(C)CN(Cc1cc(=O)oc2cc(-c3ccccc3)c(O)cc12)CC(C)C	76*	22	23	15	14	14
O=C(NCCCN1CCOCC1)c1ccc2c(c1)N(Cc1c(F)cccc1Cl)C(=O)c1ccccc1S2	-7	-3	-1	4	20	-6
CC(=O)Nc1nc(CC(C)C)cc2c1c(=O)oc1ccccc12	3	-7	-7	-11	-7	28*
O=C(Nc1ncccc1O)c1ccc(Oc2ccccc2)cc1	8	11	-7	-90	33	43*
CCOc1ccccc1C(=O)N[C@H](C(=O)Nc1cc(S(=O)(=O)N(C)C)ccc1OC)C(C)C	-5	14	19	-7	-3	24*
O=C(Nc1cccc([N+](=O)[O-])c1)N1CCCc2ccccc21	9	15	-12	16	21	4
O=S(=O)(Nc1nccs1)c1ccc(Nc2nnc(-c3ccccc3)c3ccccc23)cc1	103*	-10	-7	19	16	10
O=[N+]([O-])c1ccc(O)c(-c2nc(-c3ccccc3)c(-c3cccs3)[nH]2)c1	102*	30	26	28	-14	3
CC(C)Cn1c(C(C)C)nc([N+](=O)[O-])c1Sc1ccc(Cl)cn1	6	48	23	37	3	0
CC(=O)NS(=O)(=O)c1ccc(N=c2ssc3c2-c2cc(C)c(C)cc2NC3(C)C)cc1	39	0	7	5	4	18
Fc1ccc(Nc2ccnc(Nc3ccc(F)cc3)n2)cc1	-2	10	32	11	21	84*
O=C(Nc1ccc2ccccc2c1)c1ccc(Cl)cc1Cl	32	24	12	38	4	12
COc1ccc(C2CC(c3cccs3)=NN2C(=O)CCl)cc1OC (stereo unspecified)	2	34	15	-8	30	-1
Cc1ccc(OCCC(=O)OCC(=O)Nc2ccc3c(c2)OCO3)cc1	-5	20	7	8	-6	nt
CCC1=NN(C(=O)c2cccc(Br)c2)C(O)(c2ccc(Br)cc2)C1 (stereo unspecified)	71*	43	31	39	10	6
SMILES	SKKanGAS inh	tim23-1 inh	TIM10 inh	tim10-1 inh	NLRP3 yeast inh	NALP1 yeast inh
O=C(CCCN1C(=O)c2cccnc2C1=O)Nc1ccc(F)cc1Cl	5	3	8	9	2	19
COc1ccccc1C(=O)NC(=S)Nc1ccc(N2CCN(C(=O)c3ccco3)CC2)cc1	88*	-1	14	2	14	13
O=C(Nc1nnc(-c2ccncc2)o1)c1ccc(Br)s1	53*	6	-16	-2	3	8
COc1ccc(C(=O)C2CCCN(Cc3c(C)[nH]c4ccccc34)C2)c(OC)c1 (stereo unspecified)	-13	10	3	13	9	33*
CCOc1ccc(Oc2ccccc2NC(=O)CN2C(=O)NC3(CCCC3)C2=O)cc1	0	-6	1	13	15	nt
C[C@H](CO)N1C[C@H](C)[C@@H](CN(C)C(=O)Nc2ccccc2)Oc2ccc(NC(=O)Cn3cnnn3)cc2C1=O	nt	13	-3	4	8	nt
